Only some compounds are listed: those with a hit (about 7.5% of all), similar ones and a draw of the others.
NPC1 promoter act: activates the NPC1 promoter | Huh7 NPC1 promoter luciferase reporter, 24 h | Potency, µM (doses to about 9.22 µM), for inactives: at the top dose activation, hits mostly activators | 320,000 tested, 2.4% active | AID 485313; note: % of control where 0% means no effect; nearly all actives have a fitted effect of over 60% in size
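Stable NPC1-promoter luciferase Huh7 line; cpd (DMSO) 24 h, 37 °C, 5% CO2; Amplite luciferase reagent 10 min RT; luminescence readout. qHTS format.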
FLuc modulator: counter-screen for miR-21 project: firefly luciferase inhibitors or activators | purified FLuc, Km substrates, luminescence inhibition | Potency, µM (titrated, usually from 57.5 µM), without a hit: top-dose activity change, negative = inhibition, hits mostly inhibitors | 360,000 tested, 6.9% active | AID 588342;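 note: plate controls were vehicle for no effect and reference inhibitor for full effect; nearly all actives have a fitted effect of over 55% in size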
Target sequence (P08659 whole entry, looked up): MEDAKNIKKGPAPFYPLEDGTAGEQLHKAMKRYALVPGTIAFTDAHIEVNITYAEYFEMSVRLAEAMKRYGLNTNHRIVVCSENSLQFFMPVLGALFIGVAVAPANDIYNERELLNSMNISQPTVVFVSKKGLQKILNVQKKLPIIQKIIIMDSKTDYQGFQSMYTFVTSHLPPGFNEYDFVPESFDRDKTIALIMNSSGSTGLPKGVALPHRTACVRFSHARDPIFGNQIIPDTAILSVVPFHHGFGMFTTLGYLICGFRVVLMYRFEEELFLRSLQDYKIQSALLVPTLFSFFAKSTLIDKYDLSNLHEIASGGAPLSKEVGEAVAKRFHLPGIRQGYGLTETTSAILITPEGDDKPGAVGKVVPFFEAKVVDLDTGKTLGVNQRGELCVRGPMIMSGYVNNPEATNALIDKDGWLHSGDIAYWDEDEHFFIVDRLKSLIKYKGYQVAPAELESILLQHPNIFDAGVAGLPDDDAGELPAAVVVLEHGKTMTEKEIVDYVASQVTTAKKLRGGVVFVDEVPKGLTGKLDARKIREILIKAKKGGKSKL
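Biochemical qHTS of compounds, final roughly 60 µM downward over six points, against 10 nM purified firefly luciferase using Km concentrations of substrates (10 uM D-luciferin, 10 uM ATP) in Tris acetate pH 7.5 buffer; luminescence output.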
Rab9 promoter act: Rab9 promoter activation; Huh7 Rab9 promoter-luciferase reporter, luminescence, 24 h; Potency, µM (titrated, usually from 9.22 µM), inactives show at the top dose activation, negative = inhibition, hits mostly activators; 320,000 tested, 2.8% active; note: % of control where 0% means no effect; nearly all actives have a fitted effect of over 60% in size
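Cell-based reporter: Huh7 stable for Rab9 promoter-driven luciferase, plated in reduced-serum medium with 10% FBS at 1500 cells/well, compound-treated 24 h at 37 °C, luminescence read after 10 min reagent.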
ELG1 genotoxic: genotoxicity induction in ELG1-luciferase HEK293T cells. HEK293T ELG1-luciferase reporter, luminescence, 16 h. Potency, µM (top dose mostly 46 µM), inactives show top-dose activity change, positive = activation, hits mostly activators. 330,000 tested, 1.3% active. AID 504466; note: % of control where 0% means no effect; nearly all actives have a fitted effect of over 60% in size
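Cells (2,000/well) expressing the ELG1-luciferase fusion are dosed by pin tool and kept 16 hr at 37 °C, 5% CO2. Signal comes from ONE-Glo luciferase reagent after 30 min at room temperature.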
SMN2 splice up: enhancers of SMN2 splice variant expression; HEK293 SMN2-luciferase splicing reporter, luminescence, 30-36 h; Potency, µM (titrated, usually from 46.1 µM), for the others: top-dose activity change, positive = activation, hits mostly activators; 210,000 tested, 2.8% active; note: % of control where 0% means no effect; nearly all actives have a fitted effect of over 55% in size
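HEK293 cells carry an SMN2 […]–luciferase reporter in which exon 7 inclusion puts luciferase in frame. Cells were plated 10-12 h before compound addition, then incubated 30-36 h at 37C. ONE-Glo luminescence was read; sodium butyrate at 4.5 mM final served as control.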
Active calls of the source: *; ? = inconclusive; . = no result shown; [ ] = remark or other dose. Calls come from the whole dose curve; as a rule, active = well fitted curve in the direction sought with a large enough effect; inconclusive = small, poorly fitted or top-dose-only effect, or another doubt; inactive = no such curve, though single readings can be large; an effect the other way counts as inactive or inconclusive. Potency is the fitted concentration of half-maximal effect.

SMILES	NPC1 promoter act	FLuc modulator	Rab9 promoter act	ELG1 genotoxic	SMN2 splice up
CCC(=O)N1CCN(c2nc3ccccc3s2)CC1	?	16.9µM*	3.16µM*	6.2%	2.4%
O=C(/C=C/Nc1nccs1)C(F)(F)Cl	-2.9%	-0.7%	20.6%	6.2%	-7.3%
N=c1oc2ccc(Cl)cc2cc1C(=O)Nc1ccc(F)cc1	3.55µM*	?	3.55µM*	?	.
COc1ccccc1-c1nnc(NC(=O)C(C)Sc2nncn2C)s1 (stereo not given)	2.8%	19µM*	13.6%	11.9%	-38.2%
COc1ccc(S(=O)(=O)N2CCOC2CNC(=O)C(=O)NCc2ccco2)cc1C (stereo not given)	-5.7%	-4.9%	-3.6%	0.7%	.
CC(=O)c1cccc(NC(=O)c2ccc3c(=O)n4c(nc3c2)CCCCC4)c1	13.5%	15.1µM*	22.6%	-6.1%	13.6%
COC(=O)CCN1CCc2cc(N=Nc3ccc([N+](=O)[O-])cc3)ccc21	1.12µM*	0.675µM*	1.12µM*	?	.
Cc1ccc(N=Nc2c(=O)[nH]n3c(C)cc(C)nc23)cc1	1.5%	-2.3%	0.4%	2.5%	-24.3%
C=CCNC(=O)c1nn2cccnc2c1Cl	5.5%	-2.1%	6.6%	3.4%	24.5%
COc1ccc(N=Cc2nc(-c3ccco3)oc2O)cc1	1.6%	8.49µM*	-0.2%	10.6%	21.9%
CCOc1ccc(C(=O)OCC(=O)Nc2ccc3c(c2)OCCO3)cc1OC	-5.5%	-1.1%	2.6%	5.8%	.
Cc1ccc2nc(-c3ccc(NC(=O)CCN4C(=O)c5ccccc5C4=O)cc3)sc2c1	0.398µM*	1.51µM*	0.251µM*	1.03µM*	0.316µM*
Cn1cc(SCC(=O)Nc2ccc3c(c2)OCCO3)c2ccccc21	14.5%	16.9µM*	10.7%	?	2.2%
COc1ccc(Cl)cc1NC(=O)C1CCCO1 (stereo not given)	-1.8%	2.0%	2.8%	4.9%	.
NC(=O)COc1cccc2cccnc12	-0.4%	1.9%	11.5%	3.2%	-0.5%
Cc1ccccc1OCCC(=O)Nc1ccc2c(C)cc(=O)oc2c1	-3.8%	2.6%	15.3%	21.2%	.
COC(=O)Cc1nc(NC(=O)c2cccs2)sc1C	?	16.9µM*	?	14.9%	.
Cc1ccccc1OCC(=O)Nc1ccncc1	-5.5%	?	-4.3%	1.7%	.
Oc1ccc(/C=N/Nc2ncc(Cl)cc2Cl)cc1	14.6%	?	12.9%	?	.
CCOC(=O)c1ccc(N/C=C2/CCCC(C)C2=O)cc1 (stereo not given)	3.16µM*	5.36µM*	2.51µM*	4.11µM*	?
O=C(COC(=O)c1ccncc1)c1ccc(Br)cc1	-0.8%	7.57µM*	-4.4%	-1.5%	.
COc1cccc(COc2ccc3c(C)cc(=O)oc3c2)c1	2.24µM*	3.01µM*	2.82µM*	7.3µM*	.
O=C(O)c1cccc(NC(=S)NCc2ccccc2)c1	16.2%	15.1µM*	?	1.8%	.
Cc1ccc(NC(=O)C2OCCc3ccccc32)cc1 (stereo not given)	21.4%	?	5.3%	6.7%	.
CC(C)(C)CC(C)(C)c1ccc(OCOCCOCCO)c(Cc2cc(C(C)(C)CC(C)(C)C)cc(Cc3cc(C(C)(C)CC(C)(C)C)ccc3OCOCCOCCO)c2OCOCCOCCO)c1	.	.	.	.	-11.0%[20.6 µM]
SMILES	NPC1 promoter act	FLuc modulator	Rab9 promoter act	ELG1 genotoxic	SMN2 splice up
Cc1ccc2nc(NC(=O)COC(=O)c3ccco3)sc2c1	.	13.5µM*	.	.	29.9%
COc1ccc(/C=c2\s/c(=C/C(=O)c3ccc(C)cc3)[nH]c2=O)cc1OC	-0.9%	10.7µM*	2.5%	-3.6%	-13.1%
CC1CCN(S(=O)(=O)c2ccc3nc(Nc4ccc(C#N)cc4)ccc3c2)CC1	.	-0.7%	.	.	.
O=Nc1ccc(NOC(=O)c2ccccc2)cc1	-3.5%	0.0953µM*	-3.0%	-2.9%	-38.2%
CN1CCN(CC(=O)O)CC1	3.4%	1.6%	1.3%	-0.9%	-3.8%
CC(=O)N1CCN(Cc2nc3cc(NC(=O)c4ccc(Cl)cc4)ccc3n2C)CC1	-5.3%	?	1.8%	-2.8%	-45.0%
C/C(N)=C(/C#N)C(=O)CSc1nc2ccccc2[nH]1	?	21.3µM*	?	20.6µM*	?
O=C(NCc1ccccc1)c1ccc(CSc2nc3cccnc3n2Cc2ccccc2)cc1	.	-14.0%	.	.	.
CC(=O)c1cc(-c2ccc(F)cc2)n(CCC(=O)NC(C)(C)C)c1C	-8.2%	5.2%	0.5%	6.6%	0.5%
NS(=O)(=O)c1cccc(NC(=O)CSc2nnc3n2CCCCC3)c1	.	.	.	-1.4%	.
NS(=O)(=O)c1cccc(NC(=O)CCSc2ccccc2Cl)c1	?	16.9µM*	?	?	?
Cc1csc(NC(=O)CCc2c(C)nc3cc(-c4ccc(Cl)cc4)nn3c2C)n1	1.3%	10.7µM*	-2.4%	-14.8%	-83.2%
COc1cccc(C(=O)COC(=O)c2cc(-c3cccs3)nc3ccccc23)c1	.	-17.0%	.	.	-0.3%
COc1ccc(CNC(=S)Nc2ccccc2F)cc1	8.2%	-9.3%	8.1%	-0.7%	.
CC1CCCC(NC(=O)C2COc3ccccc3O2)C1C (stereo not given)	1.1%	4.3%	12.4%	2.3%	.
CCCCc1cc(=O)oc2cc(OCC(=O)Nc3ccccn3)ccc12	?	21.3µM*	4.47µM*	13µM*	.
Cn1c(Nn2cnnc2)nc2ccccc21	0.5%	1.0%	1.6%	-1.3%	5.4%
O=c1cc(N2CCOCC2)oc2c(-c3ccccc3)cccc12	-18.5%[46.1 µM]	.	-24.0%[46.1 µM]	.	?
O=C(COC(=O)C1CC1)Nc1ccc(N=Nc2ccccc2)cc1	3.55µM*	?	0.631µM*	20.6µM*	6.31µM*
O=Nc1c(O)n(Cc2c(Cl)cccc2Cl)c2ccccc12	-4.6%	5.0%	1.2%	3.0%	-20.3%
COc1ccc2oc(=N)c(C(=O)Nc3ccccc3)cc2c1	?	0.953µM*	3.16µM*	?	12.6µM*
O=C(N/N=C/c1sc2ccccc2c1O)c1cccc2ccccc12	-21.2%	16.9µM*	-13.3%	11.3%	-91.6%
Cc1noc(-c2ccccc2)c1NC(=O)Nc1ccc(Cl)cc1	1.0%	-0.6%	-2.6%	-5.7%	.
COc1ccc(NS(=O)(=O)c2ccc3c(c2)n(C)c(=O)n3C)cc1	4.5%	-3.0%	-3.4%	6.0%	-12.6%
COc1ccc(-c2nnn(Cc3ccccc3F)n2)cc1	3.55µM*	10.7µM*	3.16µM*	?	15.8µM*
CCc1ccc(/C=C2/C(=O)NC(=O)N2C(C)=O)cc1	15.2%	8.49µM*	27.8%	11.6%	.
CCc1nc(SCC(=O)N2CCN(C(=O)c3ccco3)CC2)c2c3c(sc2n1)CCCC3	3.2%	16.9µM*	3.3%	-24.7%	-28.6%

Screens as filed in PubChem.
